According to PubChem BioAssay (NCI):
The panel holds about 83,000 compounds, 20% with a hit somewhere; the sample as a whole holds those more often.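 Single-dose data. Exposure time 48 hours. Values below 10 considered active.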 Values without a mark were called inactive. Active and inactive are the calls of the source.

Experiments:
Test in all cases: NCI-60 one-dose screen, 48 h (100 = growth as untreated, 0 = no growth, -100 = all killed)
Details in all cases: 10 µM unless noted
HCT-15 colon = test system: HCT-15 colon
HT29 colon = test system: HT29 colon
SNB-75 CNS = test system: SNB-75 CNS
SNB-19 CNS = test system: SNB-19 CNS
U251 CNS = test system: U251 CNS
PC-3 prostate = test system: PC-3 prostate
SK-MEL-5 melanoma = test system: SK-MEL-5 melanoma
UACC-62 melanoma = test system: UACC-62 melanoma
LOX IMVI melanoma = test system: LOX IMVI melanoma
SK-MEL-28 melanoma = test system: SK-MEL-28 melanoma

SMILES | growth (HCT-15 colon) | growth (HT29 colon) | growth (SNB-75 CNS) | growth (SNB-19 CNS) | growth (U251 CNS) | growth (PC-3 prostate) | growth (SK-MEL-5 melanoma) | growth (UACC-62 melanoma) | growth (LOX IMVI melanoma) | growth (SK-MEL-28 melanoma)
N#CC1(c2ccccc2)CCN(Cc2ccccc2)CC1 | 94.1% | 101% | 121% | 114% | 107% | 84.2% | 102% | 110% | 102% | 122%
Cc1cc(N(CCCl)CCCl)ccc1C=Nc1ccccc1-c1ccccc1 | 79.4% | 89.3% | 66.1% | 77.9% | 63.3% | 85.5% | 85.7% | 6.46% (active) | 66.3% | 95.2%
O=C(O)c1ccc([S-])cc1.[Au+].c1ccc(CN2[CH-]N(Cc3ccccc3)C(c3ccccc3)=C2c2ccccc2)cc1 | -89.3% (active) | -24.7% (active) | -9.88% (active) | -66.8% (active) | -82.5% (active) | -25.6% (active) | -92.9% (active) | -51.6% (active) | -78.9% (active) | -20.2% (active)
CC(=O)O[C@H](C[C@H](C(C)C)N(C)C(=O)[C@@H](NC(=O)[C@H]1CCCCN1C)C(C)C)c1cccc(C(=O)N[C@@H](Cc2ccccc2)C[C@H](C)C(=O)O)n1 | 9.65% (active) | 2.72% (active) | 27.6% | 22.4% | 10.9% | 26.4% | -39.2% (active) | 36.3% | 14.6% | 65%
CCCC(=O)O[C@@H]1C[C@H]2C[C@@H](O[C@@H]3O[C@@H](C)[C@@H](O)[C@@H](O)[C@H]3OC)C[C@@H](C[C@@H](C)/C=C/C=C\C[C@@H]3O[C@@H](C[C@@H]3C)[C@@H](O)C[C@H]3C[C@@]1(O)C(=O)O3)O2 | 54.3% | 60% | 55.4% | 52.4% | 35.6% | 33% | 19.5% | 62.5% | 62.5% | 71.5%
ClCCN(CCCl)c1ccc(OCc2ccccc2)cc1 | 73.1% | 76.7% | 53.8% | 57.1% | 40.5% | 63.1% | 82.7% | 44.2% | 38.9% | 84.1%
O=C(O)C(O)C(O)C1[O][Sb]([c]2ccc([N+](=O)[O-])cc2)[O]C1CO (stereo not given) | 95.8% | 101% | 99.1% | 94.9% | 101% | 100% | 103% | 91.9% | 101% | 106%
CCCC[C@H](NC(=O)[C@H]1CCCN1C)C(=O)N(C)[C@H](C[C@@H](OC(C)=O)c1nc(C(=O)N[C@@H](Cc2ccccc2)C[C@H](C)C(=O)OCC)cs1)C(C)C | 19.1% | 1.99% (active) | 51.5% | 38.4% | 8.61% (active) | 13% | -25.1% (active) | 43.4% | 20.8% | 71.3%
COC(=O)[C@H](Cc1ccccc1)NC(=O)c1csc([C@@H](C[C@H](C(C)C)N(C)C(=O)[C@@H](NC(=O)[C@H]2CCCCN2C)C2CC2)OC(C)=O)n1 | 13.1% | 5.33% (active) | 34.3% | 69.6% | -5.23% (active) | 11.3% | -1.17% (active) | 36.3% | 14.7% | 44.7%
Clc1ccc(COC(Cn2ccnc2)c2ccc(Cl)cc2Cl)cc1 (stereo not given) | 53% | 43.6% | 93.3% | 78% | 64.4% | 21.1% | 49.5% | 52.6% | 31.6% | 83.9%
O=C1C2CCC1C(N1CCCC1)CC2 (stereo not given) | 98.6% | 102% | 79.8% | 102% | 100% | 93.1% | 99.9% | 96.6% | 97.8% | 102%
NC(CCl)CCl | 87.3% | 97.8% | 90.3% | 105% | 99.8% | 104% | 99.4% | 99.9% | 106% | 98.3%
CN1CCCCC1C(C)(O)c1ccccc1 (stereo not given) | 100% | 93.4% | 93% | 107% | 101% | 82.1% | 104% | 104% | 99% | 105%
CC(=O)O[C@H]1CC[C@H]2[C@@H]3CC=C4c5nc(-c6ccccc6)sc5CC[C@]4(C)[C@H]3CC[C@]12C | 9.12% (active) | -31.5% (active) | 91.4% | 67.4% | 47.5% | 72.3% | 59.9% | 50.7% | 29.8% | 90.4%
CC(=O)Nc1nc2c(s1)CC[C@@]1(C)C2=CC[C@H]2[C@@H]3CC[C@H](O)[C@@]3(C)CC[C@@H]21 | 29.5% | 20.8% | 54.5% | 62.1% | 48.5% | 67.8% | 53.7% | 34.9% | 53.6% | 56.4%
OCCCCCNC1CCCCC1 | 96.1% | 90.7% | 101% | 112% | 101% | 101% | 96.7% | 102% | 101% | 95%
O=C(CN1CCN(C(=O)c2ccco2)CC1)Nc1ccc(Cl)cc1C(=O)c1ccccc1Cl | 81.9% | 89.4% | 67.8% | 99.2% | 91.3% | 73.9% | 51.1% | 58.5% | 79.9% | 110%
Nc1c(F)cc(-c2nc3cc(F)ccc3[se]2)cc1Br | 18.5% | 5.05% (active) | 73.4% | 94.5% | 87.5% | 66.4% | 50% | 47.5% | 90.1% | 106%
O=C(O)C(Cl)(Cl)C(F)(F)F | 104% | 103% | 97.7% | 105% | 108% | 102% | 103% | 105% | 106% | 110%
COc1ccc(/C=C/c2cc(OC)c(OC)c(OC)c2)cc1NC(=O)/C=C/c1ccc(F)cc1 | 25.2% | 9.9% (active) | 3.26% (active) | 33.5% | 36.8% | 28.7% | 7.06% (active) | 35.5% | 39% | 47.2%
Cc1ccccc1NC(=NCCCN1CC1)Nc1ccccc1C | 96% | 75.5% | 100% | 96.8% | 91.5% | 74.4% | 98% | 105% | 75.3% | 111%
COc1ccc(/C=C\c2cc(OC)c(OC)c(OC)c2)cc1OCC(=O)Nc1nc2ccc(OC(F)(F)F)cc2s1 | 22.2% | 97.5% | 7.25% (active) | 42.7% | 26% | 34% | 27.3% | 31.1% | 27.1% | 34.4%
CC12CCC=CC1CCC1C2CCC2(C)C(c3ccc(=O)oc3)CCC12O (stereo not given) | -71.7% (active) | -66.5% (active) | -56.7% (active) | -99.9% (active) | -77.2% (active) | -19.6% (active) | -56.6% (active) | -65.4% (active) | -83.8% (active) | -31.1% (active)
CCC1(C(C)C)C(=O)NC(=S)NC1=O | 97.6% | 112% | 95.5% | 108% | 95.9% | 95.6% | 98.8% | 103% | 102% | 109%
CCCCN1CCCC[C@@H]1C(=O)N[C@H](C(=O)N(C)[C@H](CCc1nc(C(=O)N[C@@H](Cc2ccccc2)C[C@H](C)C(=O)OC)cs1)C(C)C)[C@@H](C)CC | 41.4% | 35.2% | 70.3% | 62.5% | 58.3% | 40.8% | 34.8% | 47% | 78.2% | 81.1%
CNC(=O)Oc1ccc2c(c1)OCO2 | 101% | 104% | 98.6% | 98.9% | 99% | 102% | 101% | 99.4% | 103% | 108%
Cn1cc(C2=C(c3cn(C4CCN(Cc5ccccn5)CC4)c4ccccc34)C(=O)NC2=O)c2ccccc21 | 85.9% | 14.3% | 57.8% | 101% | 88.4% | 92.2% | 69.2% | 13.7% | 48.5% | 18.7%
